The subject of this test is TDF. As to the kind of experiment: cell number relative to DMSO (% of DMSO); higher = more cells (less growth inhibition / toxicity). Conditions: concentration: 10 µM; 24 h. In outline: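 Cells were seeded at 800 per well in 384-well plates with RPMI containing 10% FBS; both HCC1569 and TDF lines were used. Compounds were added at 10 µM for 24 h at 37 °C, in triplicate, before fixation in 3.7% formaldehyde and staining with a rabbit anti-H1.0 antibody, an AlexaFluor 647 secondary and DAPI. H1.0 nuclear intensity or cell number is reported as percent of the plate control using the median of replicates, and HCC1569 values were smoothed for positional effects.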
As to `Cc1[nH]c2ccc(O)cc2c1CCN.O=C(O)C=CC(=O)O` [2-Methyl-5-hydroxytryptamine maleate], the cell number is 98.7.
Turning to `CC1(C)CCCC(C)(C)N1[O]`, the cell number was 96.8.
The figure for `CN1Cc2c(ccc3c2OCO3)C2C(O)Cc3cc4c(cc3C21)OCO4` (single isomer, unassigned; (+)) [(+)-Chelidonine] is 7.56; for `CC1OC(C[N+](C)(C)C)CS1.[I-]` (stereo not drawn) [OXA-22 iodide] it is 116.
In the case of `C=CCN1CCC23c4c5ccc(O)c4OC2C(=NN=C2CCC4(O)C6Cc7ccc(O)c8c7C4(CCN6CC=C)C2O8)CCC3(O)C1C5` (stereo not drawn) [Naloxonazine], the cell number worked out at 89.
The figure for `O=C([O-])Cc1ccccc1.[Na+]` [Sodium Phenylacetate] is 103; for `CC1=CC(=O)c2c(O)cccc2C1=O` [Plumbagin] it is 46.8.
Under `CCn1cnc2c(Nc3cccc(Cl)c3)nc(NC3CCCCC3N)nc21` (stereo not drawn) stands 13.5; under `O=C1NC(=O)c2c1c1c3ccccc3[nH]c1c1[nH]c3ccccc3c21`, 126; under `CN(C)C(=O)Oc1cccc([N+](C)(C)C)c1.[Br-]` [Neostigmine bromide], 98.4.
`CC(CCc1ccccc1)NC(C)C(O)c1ccc(O)cc1.Cl` (stereo not drawn) [Buphenine.HCl] had a cell number of 104.
Under `CC1OC(C[N+](C)(C)C)CC1O.[Cl-]` (single isomer, unassigned; (+)) [(+)-Muscarine chloride] stands 116.
The molecule `Cl.O=C(O)Cc1cnc[nH]1` [Imidazole-4-acetic acid hydrochloride] displayed a cell number of 107.
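Also: TDF denotes transformed human dermal fibroblasts of mesenchymal origin.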
